PubChem BioAssay (NCATS)
Records with an inconclusive call do not appear. Where a call stands in place of a potency, no number is given. Values without a mark were called inactive. Calls of active or inactive are those of the source. Calls follow the shape of the dose curve; as a rule, active = well fitted curve in the direction sought with a large enough effect; inconclusive = small, poorly fitted or top-dose-only effect, or another doubt; inactive = no such curve, though single readings can be large; an effect the other way counts as inactive or inconclusive.

Key:
C33A = experiment: Primary qHTS to identify gynecologic anti-cancer compounds using libraries of approved drugs and bioactive compounds (AID 1345084); details: Gynecologic cancer cell panel viability, ATPlite luminescence, 48 h; series mostly up to 57.5 µM; also: nearly all actives have a fitted effect of over 55% in size
How it was run: (§1)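 Five-point cytotoxicity, 48 h drug exposure at 37 C, 5% CO2, on cells seeded 16 h beforehand. ATP content read by ATPlite luminescence.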

CAOV3 = experiment: as above; details: Gynecologic cancer cell panel viability, ATPlite luminescence, 48 h; series mostly up to 57.5 µM
How it was run: as §1

Es-2 = experiment: as above; details: Gynecologic cancer cell panel viability, ATPlite luminescence, 48 h; series mostly up to 57.5 µM
How it was run: as §1

HeLa = experiment: as above; details: Gynecologic cancer cell panel viability, ATPlite luminescence, 48 h; series mostly up to 57.5 µM
How it was run: as §1

JEG-3 = experiment: as above; details: Gynecologic cancer cell panel viability, ATPlite luminescence, 48 h; series mostly up to 57.5 µM
How it was run: as §1

PA-1 = experiment: as above; details: Gynecologic cancer cell panel viability, ATPlite luminescence, 48 h; series mostly up to 57.5 µM
How it was run: as §1

SKOV3 = experiment: as above; details: Gynecologic cancer cell panel viability, ATPlite luminescence, 48 h; series mostly up to 57.5 µM
How it was run: as §1

Tov-21-G = experiment: as above; details: Gynecologic cancer cell panel viability, ATPlite luminescence, 48 h; series mostly up to 57.5 µM
How it was run: as §1

Tov112D = experiment: as above; details: Gynecologic cancer cell panel viability, ATPlite luminescence, 48 h; series mostly up to 57.5 µM
How it was run: as §1

CASKI = experiment: as above; details: Gynecologic cancer cell panel viability, ATPlite luminescence, 48 h; series mostly up to 57.5 µM
How it was run: as §1

Hek293T = experiment: as above; details: Gynecologic cancer cell panel viability, ATPlite luminescence, 48 h, control line for the selectivity index; series mostly up to 57.5 µM
How it was run: as §1

OV90 = experiment: as above; details: Gynecologic cancer cell panel viability, ATPlite luminescence, 48 h; series mostly up to 57.5 µM
How it was run: as §1

[1] = qHTS assay to identify inhibitors of the type 1 interferon - major histocompatibility complex class I in skeletal muscle: Counter screen cell viability and HiBit confirmation (AID 1347412); details: iHSKM muscle cells + IFN-b, HiBiT or CellTiter-Glo, 24 h; HiBiT; also: nearly all actives have a fitted effect of over 60% in size
How it was run: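 Duplicate plates, pinned identically: one read for HiBiT-tagged endogenous HLA-B luminescence, the other for ATP-content viability via CellTiter Glo. Cells were genome-engineered human myoblasts given 4 ng/ml IFN-b; compounds 12-pt, 1:3 from 46 uM final; 24 hr exposure.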
Potency is read from the fitted curve at half-maximal effect.

SMILES: CO[C@H]1C[C@@H]2CC[C@@H](C)[C@@](O)(O2)C(=O)C(=O)N2CCCC[C@H]2C(=O)O[C@H]([C@H](C)C[C@@H]2CC[C@@H](OP(C)(C)=O)[C@H](OC)C2)CC(=O)[C@H](C)/C=C(\C)[C@@H](O)[C@@H](OC)C(=O)[C@H](C)C[C@H](C)/C=C/C=C/C=C/1C
- Potency (C33A): inactive
- Potency (CAOV3): inactive
- Potency (Es-2): inactive
- Potency (HeLa): inactive
- Potency (JEG-3): inactive
- Potency (PA-1): inactive
- Potency (SKOV3): inactive
- Potency (Tov-21-G): inactive
- Potency (Tov112D): inactive

SMILES: C=CCC1=C[C@]2(OC)[C@H](C)[C@@H](c3ccc(O)c(OC)c3)O[C@]2(OC)CC1=O
- Potency (C33A): inactive
- Potency (CASKI): inactive
- Potency (Es-2): inactive
- Potency (HeLa): inactive
- Potency (Hek293T): inactive
- Potency (JEG-3): inactive
- Potency (OV90): inactive
- Potency (PA-1): inactive
- Potency (SKOV3): inactive
- Potency (Tov-21-G): inactive
- Potency (Tov112D): inactive

SMILES: Cc1cccc(-c2[nH]c(Cc3cccc(C(N)=O)c3)nc2-c2ccc3nccnc3c2)n1
- Potency (C33A): inactive
- Potency (CASKI): inactive
- Potency (Es-2): inactive
- Potency (HeLa): inactive
- Potency (Hek293T): inactive
- Potency (JEG-3): inactive
- Potency (OV90): inactive
- Potency (PA-1): inactive
- Potency (SKOV3): inactive
- Potency (Tov-21-G): inactive
- Potency (Tov112D): inactive

SMILES: CC1=C(CO)C(=O)O[C@@H]([C@@H](C)[C@H]2CC[C@H]3[C@@H]4C[C@H]5O[C@]56[C@@H](O)C=CC(=O)[C@]6(C)[C@H]4CC[C@]23C)C1
- Potency (C33A): 4.47 µM (active)
- Potency (CAOV3): 8.91 µM (active)
- Potency (Es-2): 11.2 µM (active)
- Potency (Hek293T): 11.2 µM (active)
- Potency (SKOV3): 8.91 µM (active)
- Potency (Tov-21-G): 7.08 µM (active)
- Potency (Tov112D): 10 µM (active)
- Potency [1]: 0.883 µM (active)

SMILES: C[C@@H]1O[C@@H](O[C@H]2[C@H](O[C@H]3CC[C@@]4(C)C(CC[C@]5(C)C4CC=C4[C@@H]6CC(C)(C)CC[C@]6(C(=O)O[C@@H]6OC[C@H](O)[C@H](O)[C@H]6O[C@@H]6O[C@@H](C)[C@H](O[C@@H]7O[C@H](CO)[C@@H](O)[C@H](O)[C@H]7O)[C@H](O)[C@H]6O)[C@H](O)C[C@]45C)C3(C)C)O[C@H](CO)[C@@H](O[C@@H]3OC[C@@H](O)[C@H](O)[C@H]3O)[C@@H]2O)[C@H](O)[C@H](O)[C@H]1O (stereo not given in full)
- activity change, negative = cytotoxicity (C33A): -7.19% [at 6.55 µM]
- activity change, negative = cytotoxicity (CASKI): 6.32% [at 6.55 µM]
- activity change, negative = cytotoxicity (Es-2): 0.0947% [at 6.55 µM]
- activity change, negative = cytotoxicity (HeLa): -17.4% [at 6.55 µM]
- activity change, negative = cytotoxicity (Hek293T): 6.66% [at 6.55 µM]
- activity change, negative = cytotoxicity (JEG-3): 5.72% [at 6.55 µM]
- activity change, negative = cytotoxicity (OV90): 11.1% [at 6.55 µM]
- activity change, negative = cytotoxicity (PA-1): 4.23% [at 6.55 µM]
- activity change, negative = cytotoxicity (SKOV3): -6.09% [at 6.55 µM]
- activity change, negative = cytotoxicity (Tov-21-G): 2.71% [at 6.55 µM]
- activity change, negative = cytotoxicity (Tov112D): -23.4% [at 6.55 µM]

SMILES: COc1ccc(-c2cnc3ccc(NCc4ccc(S(N)(=O)=O)cc4)nn23)cc1OC
- Potency (C33A): inactive
- Potency (CAOV3): inactive
- Potency (Es-2): inactive
- Potency (HeLa): inactive
- Potency (Hek293T): inactive
- Potency (JEG-3): inactive
- Potency (Tov-21-G): inactive
- Potency (Tov112D): inactive

SMILES: CC(=O)OC12COC1CC(O)C1(C)C(=O)C(O)C3=C(C)C(OC(=O)C(O)C(NC(=O)OC(C)(C)C)c4ccccc4)CC(O)(C(OC(=O)c4ccccc4)C21)C3(C)C (stereo not given)
- Potency (C33A): inactive
- Potency (CAOV3): inactive
- Potency (JEG-3): inactive
- Potency (OV90): inactive
- Potency (SKOV3): inactive
- Potency (Tov112D): inactive

SMILES: Cc1ccc(S(=O)(=O)Cc2nc(-c3ccc(C(=O)NCc4cccnc4)cc3)oc2C)cc1
- Potency (C33A): inactive
- Potency (CAOV3): inactive
- Potency (JEG-3): inactive
- Potency (OV90): inactive

SMILES: Cc1ccc(C)c(OCCn2cc(C(=O)O)c3ccccc32)c1
- Potency (C33A): inactive
- Potency (CASKI): inactive
- Potency (Es-2): inactive
- Potency (HeLa): inactive
- Potency (Hek293T): inactive
- Potency (JEG-3): inactive
- Potency (OV90): inactive
- Potency (PA-1): inactive
- Potency (SKOV3): inactive
- Potency (Tov-21-G): inactive
- Potency (Tov112D): inactive

SMILES: CC(C)(C)Nc1nc(Nc2ccc(C(N)=O)cc2)cc(N)c1C#N
- Potency (C33A): 25.1 µM (active)
- Potency (CAOV3): inactive
- Potency (Es-2): inactive
- Potency (JEG-3): inactive
- Potency (OV90): inactive
- Potency (Tov112D): inactive

SMILES: CN(C)C/C=C/C(=O)Nc1cc2c(Nc3ccc(F)c(Cl)c3)ncnc2cc1OC1CCOC1 (stereo not given)
- Potency (C33A): 20 µM (active)
- Potency (CAOV3): 10 µM (active)
- Potency (JEG-3): inactive
- Potency (Tov-21-G): 5.62 µM (active)

SMILES: NC(=O)[C@H]1CCS[C@@H]2C[C@]3(CCCN3C(=O)Cc3ccc(NC(=O)COc4ccc(Cl)cc4Cl)cc3)C(=O)N12
- Potency (C33A): inactive
- Potency (CAOV3): inactive
- Potency (Es-2): inactive
- Potency (HeLa): 31.6 µM (active)
- Potency (OV90): inactive
- Potency (PA-1): 15.8 µM (active)
